Compounds with a hit are over-represented: about 21% of the library has one in this group of screens.
Sm TGR block = qHTS Assay for the Inhibitors of Schistosoma Mansoni Peroxiredoxins; Schistosoma mansoni thioredoxin glutathione reductase (TGR), Q962Y6; purified TGR, DTNB reduction, TNB absorbance 405 nm; Potency, µM (series often up to 114 µM), inactives show top-dose activity change, negative = inhibition, actives largely listed as inhibitors; actives 3% (n = 360,000); further: potency means the concentration at half of the fitted maximal effect; on the % scale 0 is the no-effect control and ±100 the full control effect; nearly all actives have a fitted effect of over 60% in size
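TGR 20 nM + NADPH 100 uM (dispensed conc.), cpd preinc 15 min RT; start with NADPH (500 uM addition) then DTNB (15 mM addition). Kinetic TNB absorbance, 405 nm filter. Four-parameter Hill fit across titration.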
Shiga toxin inh = A qHTS for Small Molecule Inhibitors of Shiga Toxin | Vero cells, Shiga toxin protein synthesis inhibition reporter | inhibition, % at 38.7 µM | actives 9.2% (n = 290,000) | AID 2315, 2010; in the data active means inhibition mostly above about 28%, no sharp cut-off; inactive means mostly below about 43%; further: 0% is about no effect
NS1 function inh = qHTS Assay for Inhibitors of Influenza NS1 Protein Function; Potency, µM (titrated, usually from 46.1 µM), without a hit: top-dose activity, positive = more growth; actives 0.4% (n = 270,000); AID 2326, 2010; calls by dose curve; further: potency means the concentration at half of the fitted maximal effect; actives are rising curves; nearly all actives have a fitted effect of over 50% in size
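OD600 was taken as the measure of yeast growth restored by compound in an NS1-expressing S. cerevisiae strain. Cells had been washed out of glucose medium and diluted 1:100 into galactose -URA medium, pH 6.0.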
Pf growth 96h = Primary qHTS for delayed death inhibitors of the malarial parasite plastid, 96 hour incubation; actives 6.9% (n = 320,000); Potency, µM (titrated, usually from 28.7 µM), without a hit: at the top dose activity change, negative = inhibition, actives largely listed as inhibitors; AID 504834, 2011; P. falciparum luciferase reporter growth, 96 h; further: potency means the concentration at half of the fitted maximal effect; on the % scale 0 is the no-effect control and ±100 the full control effect
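Readout is luminescence from an integrated firefly luciferase in P. falciparum. Red cells, 2% hematocrit and 0.05% parasitemia final, were cultured with compound through two parasite generations (96 hours) at 37 C, 5% CO2.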
Cycloheximide cs = Cycloheximide Counterscreen for Small Molecule Inhibitors of Shiga Toxin; cell reporter, cycloheximide protein synthesis inhibition counterscreen; max response, %; actives 12% (n = 300,000); in the data active means max response mostly above about 13%, no sharp cut-off; inactive means mostly below about 14%; further: read at 38.3 µM for the half of the compounds with a filed dose; 0% is about no effect
Pf growth 48h = Primary qHTS for delayed death inhibitors of the malarial parasite plastid, 48 hour incubation; P. falciparum luciferase growth in erythrocytes, 48 h; Potency, µM (doses to about 28.7 µM), for inactives: top-dose activity change, negative = inhibition, most hits filed as inhibitors; actives 5.9% (n = 310,000); AID 504832, 2011; further: potency means the concentration at half of the fitted maximal effect; on the % scale 0 is the no-effect control and ±100 the full control effect
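Read-out is firefly luciferase luminescence from an integrated reporter in P. falciparum, so falling signal marks reduced parasite growth. Infected erythrocytes were at 2% hematocrit and 0.1% parasitemia (final) in Albumax-supplemented RPMI 1640.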
* hit, by the source's call; i = inactive; u = inconclusive; x = no result given; [ ] = another dose, or the depositor's remark. Unless noted, the call rests on the fitted dose curve; in most records, active means well fitted curve in the direction sought with a large enough effect; inconclusive means small, poorly fitted or top-dose-only effect, or another doubt; inactive means no such curve, though single readings can be large; an effect the other way counts as inactive or inconclusive.

SMILES | Sm TGR block | Shiga toxin inh | NS1 function inh | Pf growth 96h | Cycloheximide cs | Pf growth 48h
Cn1c(CSCc2ccc(F)cc2)n[nH]c1=S | -8% | -3 | 8% | 13µM* | 1 | -7%
CC(C)C[C@H](NC(=O)[C@@H](N)Cc1ccccc1)C(=O)N[C@@H](Cc1ccccc1)C(=O)N[C@@H](CCC(N)=O)C(=O)N1CCC[C@H]1C(=O)N[C@@H](CCC(N)=O)C(=O)N[C@@H](CCCN=C(N)N)C(=O)N[C@@H](Cc1ccccc1)C(N)=O | x | -11 | x | x | -1 | x
COc1ccc(C(=O)Nc2cccc(C(=O)N3CCCCC3)c2)cc1 | -7% | 33 | 5% | u | 13 | u
COc1ccc(-c2ncncc2-c2ccc(OC)c(OC)c2)c(O)c1 | -23% | 6 | 0% | -17% | 18 | -11%
O=c1c2ccccc2nc(/C=C/c2ccc(Br)cc2)n1CCCO | 5% | 13 | -2% | 8% | 14 | u
Cc1cc(C)c(S(C)(=O)=O)c(N(C)NC(=O)c2c(F)cccc2F)n1 | 1% | 2 | x | 28% | -2 | i
COc1ccc(OCCN(C)Cc2c(O)ccc3ccccc23)cc1 | 1.1µM* | 37 | 10% | 39% | 18* | 4%
CCCn1c(N)c(N(CCOC)C(=O)CSc2cc(C)c3cccc(C)c3n2)c(=O)[nH]c1=O | -2% | x | x | -28% | x | u
CSc1ccc(/C=N/Nc2nc(C)cc(=O)[nH]2)cc1 | 1% | 29 | -3% | 10% | 11 | 40%
Cc1ccc(S(=O)(=O)c2c(N)n(CCN3CCOCC3)c3nc4ccccc4nc23)cc1C | -6% | 12 | -14% | 10% | 13 | u
COc1ccc(OC)c(NC(=S)N2CCC(C(O)(c3ccccc3)c3ccccc3)CC2)c1 | -2% | 15 | u | u | 5 | 9.3µM*
COCCN1Cc2cccc(C(=O)Nc3ccc(-c4nc5ccccc5[nH]4)cc3)c2C1=O | 1% | 12 | 7% | u | 11* | u
O=C(NCc1ccc(Cl)cc1)C1CCCN(c2nc3ccccc3n3cccc23)C1 (centres undefined) | 12% | x | x | x | x | x
Cc1ccc2sc(N3CCN(C(=O)c4ccc([N+](=O)[O-])o4)CC3)nc2c1C | -2% | x | x | 0.74µM* | x | 0.37µM*
O=C(CC12CC3CC(CC(Br)(C3)C1)C2)NC1CCCC1 | 4% | -5 | -10% | 35% | -2 | -3%
COc1cc(/C=C2\S/C(=N/S(=O)(=O)Cc3ccccc3)NC2=O)c([N+](=O)[O-])cc1OC | -24% | -13 | 17% | 8.3µM* | -2 | u
Cn1cc(C(=O)NCc2cccnc2)c(=O)c2cc(S(=O)(=O)N3CCCCCC3)ccc21 | 3% | -10 | x | 6.6µM* | -2 | 2%
COc1ccc2oc(C(=O)Nc3ccc(N4CCOCC4)cc3)c(C)c2c1 | -13% | x | x | u | x | u
COc1cccc(NC(=O)N2CCCC2)c1 | 5% | 54* | -2% | 20% | 27 | 78%
COc1cc2c(cc1OC)[C@H](Cc1ccc(O)cc1)NCC2 | -25% | -19 | 28% | -10% | -5 | 9%
Cc1nc(N)nc(N)c1/C=C/C(C)(C)c1ccc(Cl)cc1 | 0% | -17 | -45% | -78% | -6 | -90%
COc1cccc(C#Cc2c(CO)[nH]c3ccccc23)c1 | 32µM* | x | x | u | x | u
Cc1ccc(C)c(-c2csc(N/N=C/c3ccco3)n2)c1 | -20% | 95* | x | 22% | 17 | u
CC(Oc1ccc(F)cc1)C(=O)Nc1cccc(-c2nn[nH]n2)c1 (centres undefined) | -29% | -5 | 24% | 34% | -2 | 9%
CCC(=O)NNc1nc2c(C)cc(C)cc2s1 | -12% | 20 | x | 64% | 12 | 9%
SMILES | Sm TGR block | Shiga toxin inh | NS1 function inh | Pf growth 96h | Cycloheximide cs | Pf growth 48h
Cc1c(CCC(=O)O)c(=O)oc2cc3occ(C(C)(C)C)c3cc12 | -3% | 12 | -30% | 1µM* | -5 | -8%
CCCC(=O)Nc1cc(C)c(NC(=O)c2cccs2)cn1 | 0% | -9 | x | -10% | 14 | 5%
CCCCCCOC(=O)c1ccccc1N | 10% | 76 | 5% | x | 39* | 28%
CCCc1c(C)[nH]c2ccc(NC(C)=O)cc2c1=O | 0% | -9 | 16% | 85% | 2 | 66%
Cc1ccc2cc(CN(Cc3ccco3)C(=O)NCc3ccccc3)c(=O)[nH]c2c1C | 4% | 3 | -11% | 12µM* | 7 | -29%
CCn1c(C)c(/C=N/Nc2nc3ccccc3s2)c2ccccc21 | 16% | 105* | 9% | u | 61* | u
CC(C)(C)C(=O)OC/C(N)=N/OC(=O)c1ccccc1 | 10% | 31 | -5% | u | 40* | u
O=C(NCCC1CCCCN1S(=O)(=O)c1ccccc1)C(=O)NCc1ccc(F)cc1 (centres undefined) | 4% | x | x | u | x | 10µM*
C/C(=N\Nc1cccc(Cl)c1)C1(C)N(O)C(C)(C)C(c2ccco2)=[N+]1[O-] (centres undefined) | u | 74* | -3% | u | 30* | 7.4µM*
C#CCOCCOCCOCCNc1nc(N2CCOCC2)nc(N2CCN(C(=O)[C@H](Cc3ccc(O)cc3)n3cc([C@@H](N)C(C)CC)nn3)CC2)n1 (some centres undefined) | -22% | -4 | 2% | 9.3µM* | 1 | u
COc1ccc(-n2nc(C)c3sc(C)nc3c2=O)cc1 | 0% | 46 | 2% | 40% | 9.6* | 15%
COc1cccc(C(=O)Nc2ccc3ccccc3c2)c1 | 13% | x | -22% | -68% | 40* | 305%
CCCCNc1cc(Cl)nc(N)n1 | 9% | -2 | -3% | 39% | -1 | 41%
CCc1ccccc1NC(=O)N[C@@H](C)C(=O)O | 1% | 71 | 7% | 9.3µM* | -3 | 7%
COc1ccccc1CNC(=O)C(=O)NCCC1CCCCN1S(=O)(=O)c1ccc(C)cc1 (centres undefined) | -2% | x | x | u | x | 12µM*
CCC(=O)Nc1ccc2nc(C3CC3)n(Cc3ccccc3)c(=O)c2c1 | -13% | 33 | u | -19% | 11 | 65%
O=C(O)Cn1cc(/C=C2\C(=O)NC(=O)N(c3ccc(F)cc3)C2=O)c2ccccc21 | u | -6 | 4% | u | -2 | -15%
CCc1cc(CN2CCOCC2)c(NC(=O)c2ccccc2)s1 | -19% | 79* | x | -5% | 27* | 8%
CN1CCC(NC(=O)c2cc(-c3cccc(Br)c3)nc3ccccc23)CC1 | 20% | -8 | 7% | -11% | -3 | 13µM*
CCS(=O)(=O)c1ccc(O)c(NC(=O)CCCC(=O)O)c1 | 0% | 7 | -1% | 17% | -1 | 13%
COc1ccc(-c2csc(NC(=O)CSCc3c(C)noc3C)n2)cc1OC | -2% | -4 | -18% | u | -2 | u
CC(/C=C/c1ccccc1)=N/NC(=O)c1cc([N+](=O)[O-])cc([N+](=O)[O-])c1 | 3% | -1 | 27% | 72% | -10 | u
CCOc1ccc(C2CC(c3c(O)n(C4CCCCC4)c(=O)[nH]c3=O)=Nc3ccccc3S2)cc1 (centres undefined) | 1% | x | x | x | x | x
O=C(Nc1ccc([N+](=O)[O-])cn1)c1cc(-c2cccc(Br)c2)nc2ccccc12 | 5% | -10 | 10% | -2% | -5 | 3.7µM*

From PubChem BioAssay
